The nature of assay [1]: yeast TOR pathway RPL19A-GFP modulators, primary screen, cell-based, S. cerevisiae, multiplex flow cytometry (AID 1862).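 Note: lower values mimic rapamycin by blocking the RPL19A rise seen in DMSO cells.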 The following applies: S. cerevisiae RPL19A-GFP strain, flow cytometry fluorescence, 3 h; at 10 µM; stronger effect = lower value. A general note: Flow cytometry measures light scatter and fluorescence of single cells or particles in a stream.
Assay [2] can be described thus: modulators of MEP2-GFP levels in yeast, primary screen, S. cerevisiae, multiplex flow cytometry (AID 1867;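 active = GFP response, as percent of the DMSO control, above the screen-wide mean plus 3 SD, about 139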;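 note: median GFP channel fluorescence of barcode-gated MEP2-GFP cells measured by flow cytometry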). As to conditions: S. cerevisiae MEP2-GFP strain, 3 h, at 10 µM, stronger effect = higher value, 100% means same as DMSO wells.
Assay [3] can be described thus: modulators of CIT2-GFP expression in yeast, primary screen, S. cerevisiae, GFP fusion, multiplex flow cytometry (AID 1870;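 active = percent response above a set limit, the screen-wide mean plus 3 SD, cut at about 130% in these data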;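 note: barcoded CIT2-GFP strain pooled with four other GFP strains with rapamycin as positive control; median GFP fluorescence per well over plate mean of DMSO wells so 100% = DMSO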). The following applies: 3 h, at 10 µM, stronger effect = higher value.
Assay [4] is described as follows: modulators of LAP4-GFP expression in yeast, primary screen, S. cerevisiae, multiplex flow cytometry (AID 1873;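 active = GFP signal, as percent of the solvent control, above the screen mean plus 3 SD, about 149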). The following applies: 3 h, at 10 µM, stronger effect = higher value.
Assay [5] in a line: modulators of AGP1-GFP expression in yeast TOR pathway, primary screen, cell-based, multiplex flow cytometry, S. cerevisiae (AID 1887;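 active = GFP signal above the screen-wide mean plus 3 SD, that is over about 124.5% of the solvent control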;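 note: AGP1-GFP fusion strain of S. cerevisiae within a five-strain barcoded multiplex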). The following applies: 3 h, at 10 µM, stronger effect = higher value.
Assay [6] can be described thus: inhibitors of CD8+ T cell-vesicle binding, pilot screen, LFA-1/ICAM-1 modulator project, MLPCN validation set, flow cytometry (AID 2523;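 active = response below a set limit, under 55% cells CD8-positive and vesicle-bound, and CD8 cells' 90th-percentile brightness under 279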;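 for vesicle binding response: mean PE anti-B7-1 fluorescence of CD8+ cells relative to row control; 100% = QL9-loaded vesicles with DMSO vehicle in the same plate row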). The following applies: 2C mouse CD8+ T cells, at 7 µM, stronger effect = lower value; double positive events: measured here: CD8+/vesicle+ event percentage.
In assay [7] the target is Integrin beta-1 (Homo sapiens) + Integrin alpha-4 (Homo sapiens) (UniProt P13612+P05556). As to the kind of experiment: inhibition of HUTS-21 binding to VLA-4, pilot screen, VLA-4 allosteric modulator project, U937 cells, HUTS-21 mAb, flow cytometry, validation set (AID 2674;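 active = inhibition above 50%, about 3 SD of the validation set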;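 note: antibody binding induced by the VLA-4 ligand LDV present at three times its Kd; 0% = LDV ligand with antibody and no compound and 100% = antibody without LDV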). The following applies: HUTS-21 LIBS mAb binding, at 6.7 µM, stronger effect = higher value, binding induced by LDV ligand.
Chain of Integrin beta-1 (Homo sapiens) + Integrin alpha-4 (Homo sapiens) (P05556 whole entry, looked up): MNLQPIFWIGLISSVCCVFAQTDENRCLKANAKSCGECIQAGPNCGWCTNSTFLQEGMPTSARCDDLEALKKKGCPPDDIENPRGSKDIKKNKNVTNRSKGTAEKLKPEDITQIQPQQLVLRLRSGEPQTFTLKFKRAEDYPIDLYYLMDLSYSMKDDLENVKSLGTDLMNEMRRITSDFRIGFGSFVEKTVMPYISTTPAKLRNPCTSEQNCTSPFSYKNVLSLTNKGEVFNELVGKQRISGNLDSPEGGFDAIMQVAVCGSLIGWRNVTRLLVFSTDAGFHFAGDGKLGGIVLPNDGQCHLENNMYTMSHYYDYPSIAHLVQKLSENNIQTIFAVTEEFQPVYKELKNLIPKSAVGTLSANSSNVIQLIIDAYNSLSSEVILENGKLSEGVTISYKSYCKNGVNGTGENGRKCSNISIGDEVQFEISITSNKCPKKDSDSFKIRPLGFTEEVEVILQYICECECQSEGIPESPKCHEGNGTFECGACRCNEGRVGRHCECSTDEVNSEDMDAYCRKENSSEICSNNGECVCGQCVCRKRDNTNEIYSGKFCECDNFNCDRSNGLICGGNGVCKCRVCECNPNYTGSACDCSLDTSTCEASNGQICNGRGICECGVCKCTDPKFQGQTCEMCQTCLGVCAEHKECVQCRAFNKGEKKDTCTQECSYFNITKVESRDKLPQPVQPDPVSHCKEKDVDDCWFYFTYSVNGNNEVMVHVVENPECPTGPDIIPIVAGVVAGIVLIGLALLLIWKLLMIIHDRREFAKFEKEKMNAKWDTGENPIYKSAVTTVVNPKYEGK
Chain of Integrin beta-1 (Homo sapiens) + Integrin alpha-4 (Homo sapiens) (P13612 whole entry, looked up): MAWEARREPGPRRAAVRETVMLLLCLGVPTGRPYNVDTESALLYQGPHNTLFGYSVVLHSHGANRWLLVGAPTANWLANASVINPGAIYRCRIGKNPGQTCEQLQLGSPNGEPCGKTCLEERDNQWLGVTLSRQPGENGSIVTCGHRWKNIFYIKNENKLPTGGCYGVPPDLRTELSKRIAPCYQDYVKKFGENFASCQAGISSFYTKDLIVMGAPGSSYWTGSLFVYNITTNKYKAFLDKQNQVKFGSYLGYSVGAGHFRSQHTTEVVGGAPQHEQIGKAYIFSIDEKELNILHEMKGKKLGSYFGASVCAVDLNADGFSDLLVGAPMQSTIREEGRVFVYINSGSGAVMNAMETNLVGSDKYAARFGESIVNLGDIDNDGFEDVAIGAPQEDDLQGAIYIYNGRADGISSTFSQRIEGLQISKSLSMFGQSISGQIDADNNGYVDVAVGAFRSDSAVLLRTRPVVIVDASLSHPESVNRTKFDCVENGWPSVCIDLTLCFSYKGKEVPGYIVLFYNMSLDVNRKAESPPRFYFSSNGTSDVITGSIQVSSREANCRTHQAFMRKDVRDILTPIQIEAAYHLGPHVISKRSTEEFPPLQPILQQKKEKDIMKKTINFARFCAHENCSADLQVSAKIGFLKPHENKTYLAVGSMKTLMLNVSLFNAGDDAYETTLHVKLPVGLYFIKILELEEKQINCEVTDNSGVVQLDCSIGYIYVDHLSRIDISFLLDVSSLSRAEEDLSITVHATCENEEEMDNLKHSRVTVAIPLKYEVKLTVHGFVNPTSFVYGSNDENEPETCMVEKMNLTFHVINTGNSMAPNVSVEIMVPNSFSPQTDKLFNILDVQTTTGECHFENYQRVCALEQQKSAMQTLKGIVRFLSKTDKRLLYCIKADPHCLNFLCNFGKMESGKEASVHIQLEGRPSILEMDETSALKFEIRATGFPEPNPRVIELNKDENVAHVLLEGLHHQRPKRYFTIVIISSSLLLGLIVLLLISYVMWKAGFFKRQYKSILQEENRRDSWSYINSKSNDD

The nature of assay [8]: superoxide lowering in aged yeast cells, pilot screen, validation compound set (AID 2706;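 active = superoxide response below 65% of plate, a cut near 3 SD across the whole screen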;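 note: yeast exposed to compound for one week at 30 degrees C before staining; 100% = mean of all compound wells on the same plate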). As to conditions: S. cerevisiae aging, superoxide DHE fluorescence; at 10 µM; stronger effect = lower value.
Assay [9] concerns the target Beta-adrenergic receptor kinase 1 (Homo sapiens) (UniProt P25098). As to the kind of experiment: GRK2 binders displacing RNA aptamer, biochemical, validation, human GRK2, bead flow cytometry (AID 488806;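 active = aptamer binding inhibition above 30%, about 3 SD of noise from non-fluorescent compounds; inactive = inhibition at or below 30%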). As to conditions: bead-bound GRK2, FAM-aptamer displacement, at 10 µM, stronger effect = higher value.
For assay [10], the target named is Beta-2 adrenergic receptor (Homo sapiens) (UniProt P07550). As to the kind of experiment: beta2AR agonists driving receptor internalization, pilot screen, cell-based, FAP fluorogen, flow cytometry, validation set (AID 504459;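 active = percent response above 42, roughly 3 SD of non-fluorescent test compounds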;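 note: agonist-driven loss of surface beta2AR via internalization measured by FAP dye flow cytometry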). As to conditions: Am2.2-beta2AR cells, FAP surface receptor flow cytometry; at 10 µM; stronger effect = higher value.
Chain of Beta-2 adrenergic receptor (Homo sapiens) (P07550 whole entry, looked up): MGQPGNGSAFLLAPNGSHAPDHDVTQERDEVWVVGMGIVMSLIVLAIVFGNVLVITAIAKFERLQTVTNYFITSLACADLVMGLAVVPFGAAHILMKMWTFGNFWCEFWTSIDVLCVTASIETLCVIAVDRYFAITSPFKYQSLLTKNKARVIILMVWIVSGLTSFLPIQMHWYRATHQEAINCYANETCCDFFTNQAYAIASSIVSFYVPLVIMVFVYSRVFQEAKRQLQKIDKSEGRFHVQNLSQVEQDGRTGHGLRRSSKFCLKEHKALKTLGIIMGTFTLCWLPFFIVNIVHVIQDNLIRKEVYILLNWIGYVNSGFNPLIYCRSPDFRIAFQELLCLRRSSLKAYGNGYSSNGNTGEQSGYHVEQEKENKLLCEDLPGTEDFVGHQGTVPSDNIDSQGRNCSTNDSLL
In assay [11] the target is AP-2 complex subunit beta (Homo sapiens) (UniProt P63010). As to the kind of experiment: inhibitors of arrestin peptide binding to AP2, pilot screen, biochemical, validation set, GST-AP2 beads, flow cytometry (AID 504541;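 active = inhibition above 54%, about 3 SD of non-fluorescent compounds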;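 note: AP2 carries R879A mutation and is captured from E. coli lysate; bead-bound FITC arrestin peptide fluorescence measuring arrestin peptide binding to AP2; 0% = DMSO wells and 100% = excess unlabeled arrestin peptide control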). The following applies: FITC arrestin peptide, at 10 µM, stronger effect = higher value, AP2 beta2 appendage fragment, R879A mutant.
Chain of AP-2 complex subunit beta (Homo sapiens) (P63010 whole entry, looked up, the tested form may be a part, one chain of several): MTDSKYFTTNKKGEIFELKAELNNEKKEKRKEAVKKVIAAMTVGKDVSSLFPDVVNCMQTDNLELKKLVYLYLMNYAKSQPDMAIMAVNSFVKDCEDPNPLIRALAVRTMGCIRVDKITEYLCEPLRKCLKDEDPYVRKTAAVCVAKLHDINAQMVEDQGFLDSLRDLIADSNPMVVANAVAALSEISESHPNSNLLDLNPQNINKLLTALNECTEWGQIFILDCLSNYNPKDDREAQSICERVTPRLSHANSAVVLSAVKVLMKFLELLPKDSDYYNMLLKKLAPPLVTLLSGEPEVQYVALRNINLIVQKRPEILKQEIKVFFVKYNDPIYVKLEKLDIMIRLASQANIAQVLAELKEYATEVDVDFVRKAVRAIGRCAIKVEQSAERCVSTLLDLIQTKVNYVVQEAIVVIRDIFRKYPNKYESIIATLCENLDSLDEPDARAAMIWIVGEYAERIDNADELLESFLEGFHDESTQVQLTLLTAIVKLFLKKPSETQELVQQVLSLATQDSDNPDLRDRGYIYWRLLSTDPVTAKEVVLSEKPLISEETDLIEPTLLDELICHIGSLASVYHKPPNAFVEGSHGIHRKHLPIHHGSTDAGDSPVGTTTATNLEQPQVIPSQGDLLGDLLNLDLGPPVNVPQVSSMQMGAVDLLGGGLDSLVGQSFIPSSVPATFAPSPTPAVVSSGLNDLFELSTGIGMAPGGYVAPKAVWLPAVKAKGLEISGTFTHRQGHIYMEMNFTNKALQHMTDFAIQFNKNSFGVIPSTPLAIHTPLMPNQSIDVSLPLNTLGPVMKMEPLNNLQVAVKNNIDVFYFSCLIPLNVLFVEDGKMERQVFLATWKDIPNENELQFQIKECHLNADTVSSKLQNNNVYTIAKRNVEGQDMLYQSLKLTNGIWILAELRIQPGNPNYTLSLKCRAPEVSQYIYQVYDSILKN
A short description of assay [12]: yeast V-ATPase proton transport modulators, S. cerevisiae, pHLuorin, HTS validation (AID 504600; in the data active = response above about 15%;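 note: plate controls were DMSO for no effect and reference compound for full effect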). As to conditions: S. cerevisiae pHLuorin cytosolic pH, at 10 µM, stronger effect = higher value.
Assay [13] concerns anti-desmoglein-3 scFv antibody binding to human DSG3. The assay can be described thus: inhibitors of anti-DSG3 scFv binding to DSG3, pilot screen, biochemical, validation compound set, bead-based, flow cytometry (AID 588368;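 active = binding below the plate cutoff, the plate median minus 3 SD, with a reading above zero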;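 note: signal is the median channel fluorescence of bead-bound GFP antibody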). The following applies: Protein G beads, DSG3-Fc, scFv-GFP binding, at 10 µM, stronger effect = lower value.
Assay [14] can be described thus: inhibitors of fungal efflux pumps CDR1, CDR2, MDR1, pilot screen, validation compound set, multiplex, phenotypic (AID 588506;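 active = efflux inhibition above 0.42, the validation set average plus 4 SD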;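 note: Nile Red retained in cells so higher fluorescence means more efflux inhibition; 0 = negative control wells and 1 = enniatin B 25 µM full block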). The following applies: S. cerevisiae pump-expressing triplex, Nile Red efflux flow cytometry; at 10 µM; stronger effect = higher value; the pumps come from Candida albicans.
Assay [15] deals with ATP-binding cassette sub-family B member 6 (Homo sapiens) (UniProt Q9NP58). The assay can be described thus: ABCB6 transporter inhibitors, pilot screen, K562-ABCB6 cells, flow cytometry, validation set (AID 588550;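 active = inhibition above the screen-wide mean plus 3 SD, about 51%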;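 note: 0% = DMSO wells and 100% = benzethonium chloride 70 µM positive control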). As to conditions: K562-ABCB6 porphyrin accumulation, 1 h, at 10 µM, stronger effect = higher value.
Chain of ATP-binding cassette sub-family B member 6 (Homo sapiens) (Q9NP58 whole entry, looked up): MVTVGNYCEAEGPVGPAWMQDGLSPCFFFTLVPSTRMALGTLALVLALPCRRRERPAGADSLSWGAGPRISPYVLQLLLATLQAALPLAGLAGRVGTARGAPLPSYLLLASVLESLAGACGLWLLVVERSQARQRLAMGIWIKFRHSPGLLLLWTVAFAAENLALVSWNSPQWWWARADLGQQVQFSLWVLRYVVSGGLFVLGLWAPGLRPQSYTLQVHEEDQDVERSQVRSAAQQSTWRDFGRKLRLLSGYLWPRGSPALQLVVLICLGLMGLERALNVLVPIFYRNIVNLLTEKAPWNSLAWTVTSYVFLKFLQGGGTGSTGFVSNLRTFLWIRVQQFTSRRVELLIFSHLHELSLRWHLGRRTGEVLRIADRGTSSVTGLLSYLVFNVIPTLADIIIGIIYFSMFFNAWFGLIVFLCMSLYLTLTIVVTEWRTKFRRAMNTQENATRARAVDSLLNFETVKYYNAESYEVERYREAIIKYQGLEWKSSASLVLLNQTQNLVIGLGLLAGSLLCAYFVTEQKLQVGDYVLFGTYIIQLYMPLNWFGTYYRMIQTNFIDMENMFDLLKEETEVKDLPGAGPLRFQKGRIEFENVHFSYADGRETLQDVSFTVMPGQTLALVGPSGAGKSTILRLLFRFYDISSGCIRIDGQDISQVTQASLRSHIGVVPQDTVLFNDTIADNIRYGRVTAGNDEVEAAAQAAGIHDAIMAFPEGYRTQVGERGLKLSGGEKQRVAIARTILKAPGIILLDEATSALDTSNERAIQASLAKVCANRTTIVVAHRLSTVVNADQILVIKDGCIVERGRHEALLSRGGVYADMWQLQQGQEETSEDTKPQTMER
Assay [16] can be described thus: promoters of myeloid differentiation in arrested cells, primary screen, cell-based, GFP/MAC1 double positive, flow cytometry, validation set (AID 588685;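 active = differentiation response of at least 50%, scaled between solvent and reference control, from cells with both markers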;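 note: compound exposure lasts four days before antibody staining and flow analysis; 0% = DMSO wells and 100% = 5 µM fulvestrant positive control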). The following applies: ER-HoxA9 marrow cells, stronger effect = higher value, normalized: vehicle 0, fulvestrant 100.

Inconclusive results are not listed. Activity calls are given as the source filed them. Cut-off read from the data, not from the text of the source, unless noted: active = percent of DMSO control GFP below about 86%; inactive = the rest, inconclusive results apart.

Chain of Beta-adrenergic receptor kinase 1 (Homo sapiens) (P25098 whole entry, looked up): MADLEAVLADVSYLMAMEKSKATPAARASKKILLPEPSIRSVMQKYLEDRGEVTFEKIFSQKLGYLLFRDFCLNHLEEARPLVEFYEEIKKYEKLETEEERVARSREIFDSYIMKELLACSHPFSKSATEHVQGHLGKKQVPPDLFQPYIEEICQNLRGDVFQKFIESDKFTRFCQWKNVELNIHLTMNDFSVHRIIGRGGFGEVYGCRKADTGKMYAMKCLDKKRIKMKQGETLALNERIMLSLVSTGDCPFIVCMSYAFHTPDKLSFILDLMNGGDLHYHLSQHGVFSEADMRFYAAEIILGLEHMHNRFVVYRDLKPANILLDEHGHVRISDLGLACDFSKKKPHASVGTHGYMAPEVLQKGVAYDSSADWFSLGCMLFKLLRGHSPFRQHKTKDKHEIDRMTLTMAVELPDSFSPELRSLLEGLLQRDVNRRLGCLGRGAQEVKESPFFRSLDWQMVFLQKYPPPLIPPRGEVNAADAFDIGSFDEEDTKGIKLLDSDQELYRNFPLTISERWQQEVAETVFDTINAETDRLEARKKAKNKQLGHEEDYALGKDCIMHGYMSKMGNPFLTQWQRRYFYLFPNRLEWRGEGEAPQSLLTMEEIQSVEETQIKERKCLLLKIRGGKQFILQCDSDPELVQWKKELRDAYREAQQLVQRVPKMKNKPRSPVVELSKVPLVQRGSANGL

For `O=C(O)CCSCCC(=O)O`, the percent of DMSO control GFP in [1] was 99.2% (inactive). The GFP response vs DMSO is 107% (inactive) in [2] and 97.3% (inactive) in assay [4]. The percent response of DMSO control in [3] was 94.2% (inactive). For the same compound, the GFP response, % of DMSO in [5] was 102% (inactive). For the same compound, the double positive events in assay [6] is 63.2%. The vesicle binding response in assay [6] is 5720% (inactive). Further, the inhibition (in general, the change of the read-out against control, counted positive when it falls) in assay [7] is 8.88% (inactive); in assay [11], 10% (inactive); in [15], 7% (inactive). Further, the superoxide response (% of plate) in assay [8] was 107% (inactive). Also, the aptamer binding inhibition in [9] was 1% (inactive). Also, the values for the response in assay [10] and in [12] were 2.6% (inactive) and 1.2% (inactive), respectively. In addition, the binding (% of control) in [13] was 94% (inactive). Besides, the efflux inhibition (fraction of control) in [14] is 0.05 (inactive). The differentiation response in assay [16] is -9.53% (inactive).
In the case of `Cc1ccc(NC(=O)CSc2nc(O)c(Cc3ccccc3)c(=O)n2-c2ccccc2)cc1`, in assay [1], the percent of DMSO control GFP is 103% (inactive). Besides, the values for the GFP response vs DMSO in [2] and in [4] were 105% (inactive) and 99.3% (inactive), respectively. Moreover, the percent response of DMSO control in assay [3] is 94.2% (inactive). In [5], the GFP response, % of DMSO is 102% (inactive). This compound gave a double positive events in [6] of 65%. Further, in assay [6], the vesicle binding response is 210% (inactive). The inhibition in assay [7] is -6.68% (inactive); in assay [11] it was 16.9% (inactive); in assay [15], 9% (inactive). Also, the superoxide response (% of plate) in assay [8] was 95.4% (inactive). The aptamer binding inhibition in assay [9] is 3% (inactive). Moreover, the response in assay [10] is 3.5% (inactive); in assay [12], -1.44% (inactive). The binding (% of control) in assay [13] is 97.7% (inactive). The efflux inhibition (fraction of control) in assay [14] is -0.17 (inactive). Also, the differentiation response in assay [16] is 1.22% (inactive).
In the case of `OCCOCCN1CCN(C(c2ccccc2)c2ccc(Cl)cc2)CC1` (stereo not drawn), in assay [1], the percent of DMSO control GFP was 90.4% (inactive). In addition, the GFP response vs DMSO in [2] is 114% (inactive); in assay [4], 77% (inactive). In addition, the percent response of DMSO control in assay [3] was 95.2% (inactive). In addition, the GFP response, % of DMSO in assay [5] was 93.8% (inactive). Moreover, the double positive events in [6] came out at 66.8%. In addition, the vesicle binding response in [6] was 218% (inactive). Further, the inhibition in assay [7] was -0.33% (inactive); in assay [11], 0.96% (inactive); in [15] it was 12% (inactive). Besides, in assay [8], the superoxide response (% of plate) is 95% (inactive). Moreover, the aptamer binding inhibition in [9] is 1% (inactive). Moreover, the response in [10] was 3.36% (inactive); in [12] it was 1.14% (inactive). For the same compound, the binding (% of control) in assay [13] was 110% (inactive). Further, the efflux inhibition (fraction of control) in assay [14] is -0.38 (inactive). In addition, the differentiation response in assay [16] is -1.64% (inactive).
In the case of `COc1cc(C(=O)OCCn2c(=O)c3c(ncn3CCN(C)C)n(C)c2=O)cc(OC)c1OC`, the percent of DMSO control GFP in assay [1] is 106% (inactive). Further, the GFP response vs DMSO in assay [2] was 103% (inactive); in assay [4], 112% (inactive). Moreover, the percent response of DMSO control in assay [3] was 101% (inactive). Moreover, in [5], the GFP response, % of DMSO was 117% (inactive). Further, in assay [6], the double positive events stood at 62.6%. The vesicle binding response in [6] is 156% (inactive). For the same compound, the inhibition in assay [7] is 4.84% (inactive); in assay [11] it was -2.34% (inactive); in assay [15], 9% (inactive). Further, the superoxide response (% of plate) in assay [8] is 115% (inactive). Also, the aptamer binding inhibition in assay [9] is 6% (inactive). Further, the response in assay [10] is -24.2% (inactive); in assay [12] it was -26.2% (inactive). The binding (% of control) in assay [13] is 112% (inactive). For the same compound, the efflux inhibition (fraction of control) in [14] was -0.13 (inactive). Besides, the differentiation response in assay [16] was -6.96% (inactive).

These data come from PubChem BioAssay.
